Results reported in the antibiotic and cytotoxicity screens of Wong et al. (2023).
Out of some 39,000 compounds screened, about 3,300 (8.5%) were called active. The sample holds actives, similar compounds and a random draw of the others, so the mix is not that of the screen.

Test system: HepG2
Experiment: cytotoxicity call (relative viability < 0.9)
Conditions: 10 µM

SMILES | cytotoxicity call
CN(C)CC(=O)N1CC2(C1)[C@@H](c1ccccc1)[C@@H](CO)N2S(C)(=O)=O | inactive
C[C@@H]1CCCCO[C@@H](CN(C)S(=O)(=O)c2cccs2)[C@H](C)CN([C@H](C)CO)C(=O)c2cc(NC(=O)NC3CCCCC3)ccc2O1 | active
COc1ccc(S(=O)(=O)N(C)C[C@@H]2Oc3ccc(NC(=O)Nc4ccc(Cl)c(Cl)c4)cc3CC(=O)N([C@@H](C)CO)C[C@@H]2C)cc1Cl | active
CC(=O)N1CCN(CC(=O)NS(=O)(=O)c2ccccc2)CC1 | inactive
O=C(C[C@H]1CC[C@@H]2[C@H](COC[C@@H](O)CN2C(=O)c2ccccc2F)O1)N1CCN(c2ccccc2)CC1 | inactive
COc1ccc(S(=O)(=O)Nc2ccc3c(c2)C(=O)N([C@H](C)CO)C[C@@H](C)[C@@H](CN(C)C(=O)CCC(F)(F)F)OCCCC[C@H](C)O3)cc1 | inactive
C[C@@H]1CN([C@@H](C)CO)S(=O)(=O)c2ccc(C#Cc3ccccc3F)cc2O[C@@H]1CN(C)CC1CCOCC1 | inactive
C[C@H](CO)N1C[C@H](C)[C@H](CN(C)C(=O)NC2CCCCC2)OCCCC[C@H](C)Oc2ccc(NC(=O)Nc3ccccc3)cc2C1=O | inactive
C[C@@H]1CCCCO[C@@H](CN(C)Cc2ccncc2)[C@H](C)CN([C@H](C)CO)C(=O)c2cc(NC(=O)Nc3ccc(C(F)(F)F)cc3)ccc2O1 | active
C[C@@H]1CN([C@H](C)CO)C(=O)c2cc(NC(=O)C3CCCCC3)ccc2O[C@@H](C)CCCCO[C@H]1CN(C)C(=O)c1ccncc1 | inactive
COc1ccccc1CN1C(=O)c2ccccc2[C@](Cc2ccccc2I)(C(=O)O)[C@@H]1c1ccc(CO)cc1 | inactive
CC(C)(C)C(=O)OCOP(=O)(COCCn1cnc2c(N)ncnc21)OCOC(=O)C(C)(C)C [listing 1 of 2 here] | active
C[C@H]1CN([C@@H](C)CO)C(=O)c2cc(NS(=O)(=O)c3ccc(Cl)cc3)ccc2O[C@@H]1CN(C)Cc1ccc(Cl)c(Cl)c1 | active
COc1ccc(CN(C)C[C@@H]2OCCCC[C@@H](C)Oc3ccc(NC(=O)Nc4ccc5c(c4)OCO5)cc3C(=O)N([C@H](C)CO)C[C@H]2C)cc1 | inactive
CC(CN(C)C)CN1c2ccccc2Sc2ccccc21.O=C(O)C(O)C(O)C(=O)O (stereo unspecified) | active
COc1ccc(NC(=O)Nc2cccc3c2O[C@@H](CN(C)Cc2ccc(Cl)c(Cl)c2)[C@H](C)CN([C@@H](C)CO)C3=O)cc1 | inactive
COc1ccc(NC(=O)Nc2ccc3c(c2)CC(=O)N([C@@H](C)CO)C[C@H](C)[C@@H](CN(C)C(=O)Nc2cccc4ccccc24)O3)cc1 | inactive
C[C@@H]1CN([C@H](C)CO)C(=O)c2cccc(NC(=O)NC3CCCCC3)c2O[C@@H]1CN(C)S(C)(=O)=O | inactive
COc1cnc(NS(=O)(=O)c2ccc(N)cc2)nc1 | inactive
C[C@@H]1CN([C@H](C)CO)C(=O)c2cc(NS(=O)(=O)c3ccccc3)ccc2O[C@@H](C)CCCCO[C@H]1CN(C)Cc1ccc(Cl)c(Cl)c1 | inactive
CCC(=O)N(C)C[C@@H]1Oc2ncc(C#C[C@@H](C)O)cc2C(=O)N([C@H](C)CO)C[C@@H]1C | inactive
Cc1noc(C)c1S(=O)(=O)N(C)C[C@@H]1OCCCC[C@H](C)Oc2ccc(NS(=O)(=O)c3cn(C)cn3)cc2C(=O)N([C@H](C)CO)C[C@@H]1C | inactive
O=C(Cc1ccccn1)NCC[C@H]1CC[C@@H](NC(=O)CN2CCOCC2)[C@H](CO)O1 | inactive
Nc1nc(=O)c2ncn(COC(CO)CO)c2[nH]1 | inactive

SMILES | cytotoxicity call
CC(C)NC(=O)Nc1ccc2c(c1)CC(=O)N([C@H](C)CO)C[C@@H](C)[C@H](CN(C)S(=O)(=O)c1ccc(F)cc1)O2 | inactive
C/C=C/c1ccc([C@@H]2[C@H](CO)N(S(=O)(=O)CC)C23CN(C(=O)CN(C)C)C3)cc1 | inactive
Cc1cn(CCC#N)c2ccccc12 | inactive
COc1ccc(S(=O)(=O)Nc2ccc3c(c2)CC(=O)N([C@@H](C)CO)C[C@@H](C)[C@H](CN(C)S(=O)(=O)c2ccccc2)O3)cc1 | inactive
COc1ccc([Si](C)(C)[C@H]2[C@H](CCO)O[C@@]3(C(=O)N(Cc4cccc(N5C(=O)c6ccccc6Oc6ccccc65)c4)c4ccccc43)[C@@H]2C)cc1 | active
C[C@@H]1CCCCO[C@@H](CN(C)C(=O)Nc2cccc3ccccc23)[C@@H](C)CN([C@H](C)CO)C(=O)c2cc(NS(=O)(=O)c3ccc(Cl)cc3)ccc2O1 | inactive
C[C@H](CO)N1C[C@H](C)[C@H](CN(C)C(=O)CCC(F)(F)F)OCCCC[C@H](C)Oc2ccc(NC(=O)CCC(F)(F)F)cc2C1=O | inactive
Cc1cn([C@H]2C[C@H](O)[C@@H](CO)O2)c(=O)[nH]c1=O | inactive
Cc1ccc(S(=O)(=O)Nc2ccc3c(c2)CC(=O)N([C@H](C)CO)C[C@H](C)[C@@H](CN(C)Cc2ccc(Cl)c(Cl)c2)O3)cc1 | inactive
C[C@@H]1CN([C@@H](C)CO)C(=O)c2ccccc2-c2ccccc2CO[C@@H]1CN(C)Cc1ccc(-c2ccccc2)cc1 | inactive
CN(C)CCOC(=O)COc1ccc(Cl)cc1.Cl | inactive
Cc1cccc(CO)n1 | inactive
CC(C)(C)NCC(O)c1cc(O)cc(O)c1.O=S(=O)(O)O (stereo unspecified) | inactive
C=CCC[C@H](Cc1ccc(F)cc1)C(=O)OC[C@@H](NC(=O)[C@@H](CC=C)CC(=O)N(CCO)Cc1ccccc1)c1ccccc1 | inactive
C[C@@H]1CN([C@@H](C)CO)C(=O)CCCn2cc(nn2)CO[C@H]1CN(C)S(=O)(=O)c1ccc(Cl)cc1 | inactive
C[C@H](CO)N1C[C@H](C)[C@H](CN(C)Cc2ccc(Oc3ccccc3)cc2)Oc2ccc(NC(=O)C3CC3)cc2CC1=O | inactive
Cc1ccc(S(=O)(=O)Nc2ccc3c(c2)C(=O)N([C@H](C)CO)C[C@@H](C)[C@@H](CN(C)Cc2ccc(C(F)(F)F)cc2)OCCCC[C@@H](C)O3)cc1 | inactive
C[C@@H]1CN([C@H](C)CO)C(=O)c2cc(NC(=O)Nc3cccc4ccccc34)ccc2O[C@@H]1CN(C)Cc1ccc(Cl)c(Cl)c1 | inactive
CN(C)C(=O)C[C@@H]1CC[C@H]2[C@H](COc3ccc(NS(=O)(=O)c4cccc(F)c4)cc3C(=O)N2C)O1 | inactive
C[C@@H]1CN([C@@H](C)CO)C(=O)c2cccc(NC(=O)c3nc4ccccc4s3)c2O[C@@H]1CN(C)Cc1ccc(Oc2ccccc2)cc1 | inactive
COc1ccc(NC(=O)N(C)C[C@@H]2OCCCC[C@H](C)Oc3ccc(NS(=O)(=O)c4ccc(OC)cc4)cc3C(=O)N([C@H](C)CO)C[C@@H]2C)cc1 | inactive
C[C@H]1CN([C@@H](C)CO)S(=O)(=O)c2ccc(-c3cccc(C#N)c3)cc2O[C@H]1CN(C)C(=O)c1ccncc1 | inactive
O=C(Nc1cc(C(F)(F)F)cc(C(F)(F)F)c1)Nc1c(Br)cc(Br)cc1-c1nn[nH]n1 | inactive
COc1ccc(S(=O)(=O)N(C)C[C@H]2Oc3ccc(NC(=O)C4CC4)cc3C(=O)N([C@@H](C)CO)C[C@@H]2C)cc1 | active

SMILES | cytotoxicity call
CC(C)(C)C(=O)OCOP(=O)(COCCn1cnc2c(N)ncnc21)OCOC(=O)C(C)(C)C [listing 2 of 2 here] | active
COc1ccc(NC(=O)Nc2ccc3c(c2)C(=O)N([C@H](C)CO)C[C@@H](C)[C@H](CN(C)S(=O)(=O)c2ccc(F)cc2)OCCCC[C@H](C)O3)cc1 | active
C[C@@H]1CCCCO[C@H](CN(C)Cc2ccc(Cl)c(Cl)c2)[C@@H](C)CN([C@@H](C)CO)C(=O)c2cc(NC(=O)Cc3ccccc3)ccc2O1 | inactive
COc1ccccc1CNC(=O)C[C@H]1C[C@@H]2c3cc(NC(=O)Nc4ccc(C(F)(F)F)cc4)ccc3O[C@@H]2[C@@H](CO)O1 | inactive
C[C@H]1CN([C@@H](C)CO)C(=O)c2cc(NC(=O)Nc3ccc(C(F)(F)F)cc3)ccc2O[C@H]1CN(C)S(=O)(=O)c1ccc(F)cc1 | active
Cc1ccc(S(=O)(=O)Nc2ccc3c(c2)CC(=O)N([C@H](C)CO)C[C@H](C)[C@H](CN(C)S(=O)(=O)c2ccccc2)O3)cc1 | inactive
C[C@H](CO)N1C[C@H](C)[C@H](CN(C)C(=O)NC2CCCCC2)OCCCC[C@H](C)Oc2ccc(NC(=O)Nc3ccc(C(F)(F)F)cc3)cc2C1=O | active
CCN(CC)CCNC(=O)COc1ccc(OC)cc1.Cl | inactive
C(=N\c1cc(-c2ccccc2)nn1-c1ccccc1)/c1ccccc1 | inactive
C[C@@H]1CCCCO[C@H](CN(C)Cc2ccccc2)[C@@H](C)CN([C@@H](C)CO)C(=O)c2cc(NC(=O)Cc3ccccc3)ccc2O1 | active
C[C@@H]1CN([C@@H](C)CO)C(=O)c2cccc(NS(=O)(=O)c3ccccc3)c2O[C@@H]1CN(C)Cc1ccc(Cl)c(Cl)c1 | inactive
C[C@@H]1CN([C@@H](C)CO)C(=O)c2cccc(NS(C)(=O)=O)c2O[C@H]1CN(C)Cc1ccc2c(c1)OCO2 | inactive
COc1ccccc1CNC(=O)C[C@@H]1C[C@@H]2c3cc(NC(=O)c4ccc5c(c4)OCO5)ccc3O[C@@H]2[C@H](CO)O1 | inactive
C[C@@H]1CCCCO[C@@H](CN(C)C(=O)Nc2ccc3c(c2)OCO3)[C@H](C)CN([C@@H](C)CO)C(=O)c2cc(NC(=O)CCC(F)(F)F)ccc2O1 | inactive
CO[C@H]1CN(C)C(=O)c2ccc(NS(=O)(=O)c3cn(C)cn3)cc2OC[C@@H](C)N(Cc2cccc(F)c2)C[C@@H]1C | inactive
C[C@H](CO)N1C[C@H](C)[C@@H](CN(C)Cc2ccc(-c3ccccc3)cc2)Oc2c(NC(=O)c3ccc(-c4nccs4)cc3)cccc2C1=O | inactive
C[C@@H]1CN([C@@H](C)CO)C(=O)CCCn2nncc2CO[C@H]1CN(C)S(=O)(=O)c1ccc(C#N)cc1 | inactive
C[C@H]1CN([C@@H](C)CO)C(=O)c2cc(NC(=O)Cc3ccccc3)ccc2O[C@@H]1CN(C)Cc1ccc(Oc2ccccc2)cc1 | active
CCCCCCCc1c(C)c(O)cc2c1[nH]c1ccccc12 | inactive
COc1ccccc1C#Cc1cnc2c(c1)C(=O)N([C@@H](C)CO)C[C@H](C)[C@H](CN(C)S(=O)(=O)c1cn(C)cn1)O2 | inactive
CC[C@@H](C)NCCCCOc1ccc(Cl)cc1C(C)(C)C | active
CN(C)c1cc(NC(=O)CNC(C)(C)C)c(O)c2c1C[C@H]1C[C@H]3[C@H](N(C)C)C(=O)C(C(N)=O)=C(O)[C@@]3(O)C(=O)[C@H]1C2=O | inactive
CC(C)CC#Cc1ccc2c(c1)O[C@H](CN(C)C(=O)Cc1ccncc1)[C@H](C)CN([C@H](C)CO)S2(=O)=O | inactive
